Screens (PubChem)
In the library only some 2.7% were active in any assay of this set; here they are far more common.
Env fusion inh: inhibitors of HIV-1 Env-driven cell-cell fusion, primary screen, HeLa-JRFL effector, CEM21 target cells, luciferase; 360,000 compounds, 1.1% hits; inhibition, % at 12.3 µM; AID 651610, 2012;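 active = mean replicate inhibition score of at least 50 and every replicate individually at or above 50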;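 also: 0% = plate neutral controls and 100% = maraviroc near 300 nM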
PAX8 reporter: inhibitors of PAX8-driven TPO luciferase reporter, primary screen, RMG-I cells, single concentration; SteadyGlo, 24 h; inhibition, % at 12.6 µM; 360,000 compounds, 1.2% hits;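 active = mean replicate inhibition at least 60% with every replicate also reaching 60%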;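 also: luciferase light reporting Pax8 driven TPO promoter activity; plate controls were median of neutral control wells for no effect and mitoxantrone controls for full effect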
PGC1a acetyl inh: inhibitors of PGC1a acetylation signal, primary screen, cell-based, U2OS, AlphaScreen, inhibitor mode | AID 651687, 2012 | AlphaScreen anti-acetyl-lysine; with virally co-expressed GCN5 acetyltransferase | 350,000 compounds, 0.17% hits | inhibition, % at 15.6 µM;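 active = every replicate shows inhibition of at least 40%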;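 also: 0% = neutral control wells and 100% = positive control wells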
CFTR F508del cor: F508del CFTR correction, initial screen, CFBE line, single point; AID 720511, 2013; 350,000 compounds, 0.36% hits; activity (quench increase), % at 7.58 µM; CFBE cells, YFP halide quenching; stimulated with forskolin plus potentiator P3; % fluorescence drop versus neutral controls;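 active = mean added fluorescence quench of at least 8% versus neutral control, with both replicates also reaching 8%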;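 also: cells transiently co-express mutant CFTR-F508del with the halide-sensitive YFP; corrector assay measuring rescue of mutant channel to the surface after 24 h compound exposure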
GSIS activator: GLuc luminescence reporter in INS-1E cells, primary screen for activators of glucose-dependent secretion of insulin; INS-1E GLuc reporter insulin secretion, 2-3 h; activation, % at 16.6 µM; 370,000 compounds, 0.61% hits;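 active = lowest replicate activation of at least 40%, so every replicate reaches that level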;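 also: 0% = median of neutral control wells and 100% = median of IBMX positive control wells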
EWS-Fli block: EWS/Fli-driven NR0B1 reporter inhibitors, primary screen, A673 cells, NR0B1 luciferase, luminescence, MLPCN library. viability-normalised. 350,000 compounds, 0.67% hits. inhibition, % at 12.6 µM. AID 651661, 2012;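 active = mean inhibition of at least 50% after viability correction, with every replicate also passing that limit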;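 also: firefly luciferase signal divided by Alamar Blue viability fluorescence both relative to DMSO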
The depositor's hits bear a star; · = no result shown; + = active, no number; [ ] = another dose, or the depositor's remark.

SMILES	Env fusion inh	PAX8 reporter	PGC1a acetyl inh	CFTR F508del cor	GSIS activator	EWS-Fli block
COc1ccc(CN(C)C[C@H]2Oc3ccc(NC(=O)Nc4ccc(C(F)(F)F)cc4)cc3CC(=O)N([C@@H](C)CO)C[C@@H]2C)cc1	12.9[16.7 µM]	-16.5	1.9	0.1	-20.5	-3.5
O=C(c1cc(-c2ccc(Cl)cc2Cl)on1)N1CCCC1	-79.8	-47.7	·	1.9	20.1	55.0*
CNC(=O)C[C@@H]1CC[C@H]2[C@@H](COc3ccc(NC(=O)Nc4c(C)noc4C)cc3C(=O)N2C)O1	3.0[16.7 µM]	-8.8	-5.8	1.7	-3.0	-2.1
COC(=O)c1ccc(CNC(=O)CCc2c[nH]c3ccccc23)cc1	-6.9	7.8	·	-0.1	50.2*	9.6
O=C(Nc1cc(Cl)ccc1-n1cncn1)c1ccc([N+](=O)[O-])o1	8.9	63.0*	·	0.6	-3.7	37.4
CC(=O)N1C[C@@H]2C(c3ccccc3)[C@H](C1)N2C(=O)NC(C)C (some centres not stated)	·	·	·	·	8.8	·
O=C(Nc1nc2ccc(F)cc2s1)c1ccccn1	40.2	74.7*	·	0.8	18.0	83.8*
C[C@H](CO)N1C[C@H](C)[C@@H](CN(C)Cc2ccc(C(F)(F)F)cc2)OCCCC[C@H](C)Oc2ccc(NS(=O)(=O)c3ccc(Cl)cc3)cc2C1=O	55.0*[16.7 µM]	99.4*	-12.7	0.5	-17.6	18.9
O=C(Nc1ccc(F)cc1)N1CCCCN2[C@H](CO)[C@@H](c3ccc(C#Cc4ccccc4)cc3)[C@@H]2C1	·	24.4	-18.8	2.7	-32.1	7.4
C[C@@H]1CCCCO[C@H](CN(C)S(=O)(=O)c2ccc(F)cc2)[C@@H](C)CN([C@@H](C)CO)C(=O)c2cc(NC(=O)Nc3ccc(F)cc3)ccc2O1	23.2[16.7 µM]	61.7*	8.4	-2.5	7.1	5.5
CCCNC(=O)N1[C@H](C#N)[C@H](c2ccc(-c3cccnc3)cc2)[C@@H]1CO	63.9*[16.7 µM]	7.2	6.1	0.7	-27.9	3.9
C=CCn1c(SCC(=O)N2CCCC2)nc2c([nH]c3ccccc32)c1=O	24.1	31.1	·	1.4	8.9	·
FC(F)(F)c1cc(CCN2CCNC[C@H]2Cc2cccc3ccccc23)cc(C(F)(F)F)c1	11.2	-6.0	·	3.1	+	24.2
COc1cc(OC)cc(C(=O)OCC(=O)NC2CCCCCC2)c1	·	-0.3	3.1	-0.1	2.4	-3.0
O=C(C[C@H]1CC[C@@H]2[C@H](COC[C@@H](O)CN2C(=O)Nc2cc(Cl)cc(Cl)c2)O1)NCC1CCCCC1	·	-15.9	4.5	-0.3	-11.8	4.0
CN(C)c1ccnc(Nc2ccccc2)c1C#N	9.2	-9.0	-5.0	-0.7	16.7	-4.4
C[C@@H]1CCCCO[C@@H](CN(C)S(=O)(=O)c2ccc(Cl)cc2)[C@H](C)CN([C@H](C)CO)C(=O)c2cc(NS(=O)(=O)c3ccc(F)cc3)ccc2O1	25.2[16.7 µM]	80.7*	-15.7	-0.4	1.8	7.8
O=C(NC1CCCCC1)c1ccc2ccccc2c1	-65.2	-203.0	-0.2	1.8	·	-73.1
C[C@H]1CN([C@@H](C)CO)C(=O)c2cccc(NC(=O)Nc3cccc4ccccc34)c2O[C@H]1CN(C)CC1CC1	·	89.6*	-3.5	1.8	-5.8	-2.8
COc1ccc(Cl)cc1Nc1nc(-c2sc(NC(=O)C(C)(C)C)nc2C)cs1	36.3	13.1	9.1	8.7*	-24.5	1.1
C[C@H](CO)N1C[C@H](C)[C@@H](CN(C)Cc2ccc(Cl)c(Cl)c2)Oc2ccc(NS(=O)(=O)c3ccccc3)cc2CC1=O	-4.6[16.7 µM]	83.3*	-0.6	-0.4	-27.4	-8.1
C[C@H](CO)N1C[C@H](C)[C@@H](CN(C)C(=O)Nc2ccc(C(F)(F)F)cc2)OCCCC[C@H](C)Oc2ccc(NC(=O)Nc3ccc(F)cc3)cc2C1=O	19.9[16.7 µM]	13.1	-0.3	9.3*	10.7	-3.2
O=C(Nc1nccs1)[C@H]1[C@H](CO)[C@H]2Cn3c(cccc3=O)[C@@H]1N2C(=O)C1CCC1	·	·	·	-5.1	9.3	8.9
COc1ccc(CCNC(=O)C2CCN(Cc3nc(-c4ccc(Cl)cc4)oc3C)CC2)cc1OC	5.0	11.4	-7.1	-1.6	10.0	-0.6
COc1ccc(CCC(C)NC(=O)CCc2ccccc2)c(OC)c1 (configuration not stated)	3.3	-48.9	-15.1	0.2	-21.0	-1.1
COc1cc(/C=C(/C(=O)O)c2ccc(-c3ccccc3)cc2)cc(OC)c1OC	-24.6	2.2	-4.5	0.7	9.8	9.4
COC(=O)[C@@]12C[C@@H](CC(=O)NCc3ccccc3)C(=O)N(Cc3ccco3)C1=CCC(C)(C)C2	-0.1	-16.3	·	-0.7	-5.8	4.3
CCCc1nc(N)sc1C(=O)OCC	·	·	18.5	·	112.1*	·
Nc1nc(CN2CCN(Cc3ccccc3)CC2)nc(Nc2ccccc2)n1	·	·	9.2	0.3	3.4	10.8
